Inconclusive results are not listed. Entries that show only a call come without a potency. Activity calls are given as the source filed them. The call rests on the fitted dose curve; in most records, active means well fitted inhibition curve with a large enough effect; inconclusive means small, poorly fitted or top-dose-only effect; inactive means flat fitted curve, though single readings scatter.
Columns and labels:
Assay in all cases: qHTS profiling for inhibitors of Plasmodium falciparum proliferation (AID 504749); further: nearly all actives have a fitted effect of over 60% in size
Settings in all cases: P. falciparum in erythrocytes, SYBR Green DNA, 72 h; series mostly up to 28.7 µM
[1] = system: 3D7
Method in brief: (§1)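 P. falciparum-infected erythrocytes (0.3% parasitemia, 2.5% hematocrit) incubated with compound 72 h at 37 C, 5% CO2. Parasite DNA detected by SYBR Green after lysis, overnight at room temperature; normalised to 0.29 uM artemisinin and DMSO.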

[2] = system: 7G8
Method in brief: as §1

[3] = system: AA1029
Method in brief: as §1

[4] = system: AS120
Method in brief: as §1

[5] = system: ATS189
Method in brief: as §1

[6] = system: ATS95
Method in brief: as §1

[7] = system: C2A
Method in brief: as §1

[8] = system: CP185
Method in brief: as §1

[9] = system: CP191
Method in brief: as §1

[10] = system: CP192
Method in brief: as §1
Potency means the concentration at half of the fitted maximal effect.

SMILES | Potency [1] | Potency [2] | Potency [3] | Potency [4] | Potency [5] | Potency [6] | Potency [7] | Potency [8] | Potency [9] | Potency [10]
O=C(O)CO.[NH2-].[NH2-].[Pt+2] | inactive | inactive | inactive | inactive | inactive | inactive | inactive | inactive | inactive | inactive
CN1c2cc(O)c(N=NC(N)=O)cc2CC1S(=O)(=O)O (configuration not stated) | inactive | inactive | inactive | inactive | inactive | inactive | inactive | inactive | inactive | inactive
Nc1ccc(S(=O)(=O)Nc2ncccn2)cc1 | inactive | inactive | inactive | inactive | inactive | inactive | inactive | inactive | inactive | inactive
C[C@H]1C[C@@H]2[C@@H]([C@@H](O)C[C@@]3(C)[C@H]2CC[C@]3(O)C(=O)CO)[C@@]2(C)C=CC(=O)C=C12 | inactive | inactive | inactive | inactive | inactive | inactive | inactive | inactive | inactive | inactive
COc1cc(C(=O)NS(=O)(=O)c2ccccc2C)ccc1Cc1cn(C)c2ccc(NC(=O)OC3CCCC3)cc12 | inactive | 12600 nM (active) | inactive | inactive | – | inactive | inactive | inactive | inactive | inactive
Nc1ccn([C@@H]2O[C@H](CO)[C@H](O)C2(F)F)c(=O)n1 | 3160 nM (active) | 2820 nM (active) | 1580 nM (active) | 3550 nM (active) | 3980 nM (active) | 5620 nM (active) | 3980 nM (active) | 5620 nM (active) | 1410 nM (active) | 6010 nM (active)
COc1c(N2C[C@@H]3CCCN[C@H]3C2)c(F)cc2c(=O)c(C(=O)O)cn(C3CC3)c12 | inactive | – | inactive | inactive | inactive | inactive | inactive | inactive | inactive | inactive
CC1(C)O[C@@H]2C[C@@H]3[C@H]4C[C@@H](F)C5=CC(=O)C=C[C@]5(C)[C@@]4(F)[C@@H](O)C[C@]3(C)[C@]2(C(=O)CO)O1 | inactive | – | inactive | inactive | inactive | inactive | inactive | inactive | inactive | –
Nc1ccn([C@@H]2CS[C@H](CO)O2)c(=O)n1 | inactive | inactive | inactive | inactive | inactive | inactive | inactive | inactive | inactive | inactive
COC(=O)C1=C(C)NC(C)=C(C(=O)OCCN2CCN(C(c3ccccc3)c3ccccc3)CC2)C1c1cccc([N+](=O)[O-])c1 (configuration not stated) | – | 1410 nM (active) | 2240 nM (active) | 2000 nM (active) | 1580 nM (active) | 2510 nM (active) | 3550 nM (active) | 4470 nM (active) | 3160 nM (active) | 4780 nM (active)
COC(=O)C[C@](O)(CCCC(C)(C)O)C(=O)O[C@@H]1C(OC)=C[C@]23CCCN2CCc2cc4c(cc2[C@H]13)OCO4 | 25.1 nM (active) | 11.2 nM (active) | 25.1 nM (active) | 15.8 nM (active) | 31.6 nM (active) | 28.2 nM (active) | 22.4 nM (active) | 35.5 nM (active) | 28.2 nM (active) | 26.9 nM (active)
CC=CC1=C(C(=O)O)N2C(=O)[C@H](NC(=O)[C@H](N)c3ccc(O)cc3)[C@@H]2SC1 | inactive | inactive | inactive | inactive | inactive | inactive | inactive | inactive | inactive | inactive
CC(C)(C)NC(=O)[C@H]1CN(Cc2cccnc2)CCN1C[C@@H](O)C[C@@H](Cc1ccccc1)C(=O)N[C@H]1c2ccccc2C[C@H]1O | – | – | – | – | – | – | 10000 nM (active) | – | 8910 nM (active) | 10700 nM (active)
O=c1[nH]c(=O)n(C2CCCO2)cc1F (configuration not stated) | inactive | inactive | inactive | inactive | inactive | inactive | inactive | inactive | inactive | inactive
CC[C@H]1CN2CCc3cc(OC)c(OC)cc3[C@H]2C[C@@H]1C[C@@H]1NCCc2cc(OC)c(OC)cc21 | 224 nM (active) | 126 nM (active) | 316 nM (active) | 316 nM (active) | 708 nM (active) | 282 nM (active) | 224 nM (active) | 316 nM (active) | – | 536 nM (active)
CCC1=C[C@@H]2CN(C1)Cc1c([nH]c3ccccc13)[C@@](C(=O)OC)(c1cc3c(cc1OC)N(C)[C@@H]1[C@@](O)(C(=O)OC)[C@H](OC(C)=O)[C@]4(CC)C=CCN5CC[C@]31[C@@H]54)C2 | 3160 nM (active) | 2240 nM (active) | 1580 nM (active) | 1410 nM (active) | 1780 nM (active) | 2000 nM (active) | 1260 nM (active) | 3160 nM (active) | 3980 nM (active) | 4260 nM (active)

Reference: PubChem BioAssay (NCATS)
